Screening data from PubChem.
CYP2C9 activ – activators of human CYP2C9; recombinant CYP2C9, luciferin-H conversion, luminescence; stronger effect = higher value; factor 1 = untreated enzyme, 0 = blocked; 96,000 compounds, 1.4% hits; activation factor at 5 µM; AID 1024;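 active means activation factor of 2 or more for CYP2C9 at a 5 µM dose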
CYP2C19 act – increases human CYP2C19 enzyme activity; recombinant CYP2C19, luciferin-H EGE luminescence; stronger effect = higher value; 0 = fully inhibited enzyme, 1 = untreated enzyme; activation factor at 5 µM; 96,000 tested, under 10 active; AID 1025;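 active means activation factor of at least 2 at 5 µM in the primary screen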
Target sequence (P33261 whole entry, looked up): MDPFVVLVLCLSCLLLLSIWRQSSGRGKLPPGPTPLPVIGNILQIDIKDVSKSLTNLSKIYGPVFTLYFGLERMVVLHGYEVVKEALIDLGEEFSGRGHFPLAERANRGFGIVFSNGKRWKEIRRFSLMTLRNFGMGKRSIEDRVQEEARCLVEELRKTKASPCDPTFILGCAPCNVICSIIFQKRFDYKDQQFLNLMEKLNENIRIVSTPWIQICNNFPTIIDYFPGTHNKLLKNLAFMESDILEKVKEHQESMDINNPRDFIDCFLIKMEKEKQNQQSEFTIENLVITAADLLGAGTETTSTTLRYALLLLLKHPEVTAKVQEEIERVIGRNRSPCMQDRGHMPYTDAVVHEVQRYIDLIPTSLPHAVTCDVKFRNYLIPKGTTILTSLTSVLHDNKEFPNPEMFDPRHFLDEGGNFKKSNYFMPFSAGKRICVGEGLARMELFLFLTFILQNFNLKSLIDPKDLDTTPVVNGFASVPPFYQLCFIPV
CYP2C9 inh – inhibitors of human CYP2C9; P11712; CYP2C9 Supersomes, luciferin-H conversion, luminescence; inhibition, % at 5 µM; 96,000 compounds, 20% hits;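 active means blocking of liver enzyme CYP2C9 beyond about 50% at 5 µM, limit read from the data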
CYP2C19 inh – blocks human cytochrome P450 2C19; P33261; 96,000 compounds, 21% hits; inhibition, % at 5 µM; CYP2C19 Supersomes, luciferin-H EGE luminescence, 30 min;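 active means CYP2C19 inhibition above a set limit at 5 µM in the primary screen, cut at about 50% in these data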
Mac1 fbg enh – increases human CD11b/CD18 adhesion to fibrinogen. P05107+P11215. K562 CD11b/CD18 adhesion to fibrinogen, ATPlite luminescence. activation, % at 10 µM. 93,000 compounds, 0.07% hits. AID 1499;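 active means 10 µM primary screen giving 50% or more activity, confirmed by 40% or more on retest at that dose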
Mac1 fbg inh – inhibitors of human CD11b/CD18 binding to fibrinogen; K562 CD11b/CD18 adhesion to fibrinogen, ATPlite luminescence; Mn2+ added to activate the integrin; 93,000 compounds, 0.54% hits; inhibition, % at 10 µM;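 active means primary inhibition of 50% or more at 10 µM, then 40% or more on retest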
Numbers stand for hits. In the library only some 28% were active in any assay of this set; here they are far more common.

Results for Cc1ccc(NC(=O)COC(=O)c2ccn(C)n2)cc1 ?
CYP2C9 activ: inactive; CYP2C19 act: inactive; CYP2C9 inh: inactive; CYP2C19 inh: 79; Mac1 fbg enh: inactive; Mac1 fbg inh: inactive

How did Cc1ccc(S(=O)(=O)C(C#N)c2nc3ccccc3nc2N2CC(C)OC(C)C2)cc1C (stereo not drawn) do in these assays?
CYP2C9 activ: inactive; CYP2C19 act: inactive; CYP2C9 inh: inactive; CYP2C19 inh: inactive; Mac1 fbg enh: inactive; Mac1 fbg inh: 90

How did CS(=O)(=O)Nc1ccc(C(=O)NCc2ccco2)cc1 do in these assays?
CYP2C9 activ: inactive; CYP2C19 act: inactive; CYP2C9 inh: inactive; CYP2C19 inh: inactive; Mac1 fbg enh: inactive; Mac1 fbg inh: inactive

How did O=C(N/N=C/CCc1ccccc1)c1ccc(CN2c3cccc4cccc(c34)S2(=O)=O)cc1 do in these assays?
Mac1 fbg enh: inactive; Mac1 fbg inh: inactive

What do the screens show for `CC1Cc2ccccc2N1C(=O)CCS(=O)(=O)c1cccs1` (stereo not drawn)?
CYP2C9 activ: inactive; CYP2C19 act: inactive; CYP2C9 inh: inactive; CYP2C19 inh: 52; Mac1 fbg enh: inactive; Mac1 fbg inh: inactive

What do the screens show for `N#Cc1c2n(c3c(=O)n(Cc4ccccc4Cl)cnc13)CCCC2`?
CYP2C9 activ: inactive; CYP2C19 act: inactive; CYP2C9 inh: 91.7; CYP2C19 inh: 99.2; Mac1 fbg enh: inactive; Mac1 fbg inh: inactive

What do the screens show for `CCCc1ccc(OCc2ccc(C(=O)OC)o2)c(OC)c1`?
CYP2C9 activ: inactive; CYP2C19 act: inactive; CYP2C9 inh: inactive; CYP2C19 inh: inactive; Mac1 fbg enh: inactive; Mac1 fbg inh: inactive

What do the screens show for `COc1ccc(NC(=O)CN2CCC(C)CC2)c([N+](=O)[O-])c1`?
CYP2C9 activ: inactive; CYP2C19 act: inactive; CYP2C9 inh: 53.7; CYP2C19 inh: 64.8; Mac1 fbg enh: inactive; Mac1 fbg inh: inactive

Results for O=C(CSc1c[nH]c2ccccc12)N1CCOCC1 ?
CYP2C9 activ: inactive; CYP2C19 act: inactive; CYP2C9 inh: inactive; CYP2C19 inh: 84.4; Mac1 fbg enh: inactive; Mac1 fbg inh: inactive

What do the screens show for `COc1ccc(S(=O)(=O)NNC(=O)c2cc3cc4ccccc4nc3s2)cc1`?
CYP2C9 activ: inactive; CYP2C19 act: inactive; CYP2C9 inh: inactive; CYP2C19 inh: inactive; Mac1 fbg enh: inactive; Mac1 fbg inh: inactive

How did Cc1ccc(Oc2ncc(CN3CC(C)OC(C)C3)s2)cc1 (stereo not drawn) do in these assays?
CYP2C9 activ: inactive; CYP2C19 act: inactive; CYP2C9 inh: inactive; CYP2C19 inh: inactive

What do the screens show for `CC(C)(C)c1ccc(Oc2cccc(C3CC(=O)C(C4NCCc5ccccc54)C(=O)C3n3cncn3)c2)cc1` (stereo not drawn)?
CYP2C9 activ: inactive; CYP2C19 act: inactive; CYP2C9 inh: inactive; CYP2C19 inh: inactive; Mac1 fbg enh: inactive; Mac1 fbg inh: inactive

What do the screens show for `COc1ccccc1N1CCN(C(c2ccc(Cl)cc2)c2nnnn2C(C)(C)C)CC1` (stereo not drawn)?
CYP2C9 activ: inactive; CYP2C19 act: inactive; CYP2C9 inh: 87; CYP2C19 inh: 89; Mac1 fbg enh: inactive; Mac1 fbg inh: inactive

What do the screens show for `CCn1nnc(NC(=O)c2ccccc2Br)n1`?
CYP2C9 activ: inactive; CYP2C19 act: inactive; CYP2C9 inh: inactive; CYP2C19 inh: inactive; Mac1 fbg enh: inactive; Mac1 fbg inh: inactive

Results for CCCC(C)NC(=O)c1ccc(F)cc1 (stereo not drawn) ?
CYP2C9 activ: inactive; CYP2C19 act: inactive; CYP2C9 inh: inactive; CYP2C19 inh: inactive; Mac1 fbg enh: inactive; Mac1 fbg inh: inactive

How did COc1ccc(NC(=O)C(C)NS(=O)(=O)c2ccccc2)cc1Cl (stereo not drawn) do in these assays?
CYP2C9 activ: inactive; CYP2C19 act: inactive; CYP2C9 inh: inactive; CYP2C19 inh: 87

How did CC(C)(CNS(=O)(=O)c1ccc(Cl)cc1)N1CCCCC1 do in these assays?
CYP2C9 activ: inactive; CYP2C19 act: inactive; CYP2C9 inh: inactive; CYP2C19 inh: 64.2; Mac1 fbg enh: inactive; Mac1 fbg inh: inactive
